Measured values taken from the supplement of paper PMC3334620.
Over roughly 33,000 sequences, “E-score (-0.5 to 0.5)” has its median near -0.032; the highest 2% begin near 0.36. Only a selection was taken, and the highest values are over-represented in it overall.

Target: T1, Sko1 (UniProt Q02100)
T1 sequence: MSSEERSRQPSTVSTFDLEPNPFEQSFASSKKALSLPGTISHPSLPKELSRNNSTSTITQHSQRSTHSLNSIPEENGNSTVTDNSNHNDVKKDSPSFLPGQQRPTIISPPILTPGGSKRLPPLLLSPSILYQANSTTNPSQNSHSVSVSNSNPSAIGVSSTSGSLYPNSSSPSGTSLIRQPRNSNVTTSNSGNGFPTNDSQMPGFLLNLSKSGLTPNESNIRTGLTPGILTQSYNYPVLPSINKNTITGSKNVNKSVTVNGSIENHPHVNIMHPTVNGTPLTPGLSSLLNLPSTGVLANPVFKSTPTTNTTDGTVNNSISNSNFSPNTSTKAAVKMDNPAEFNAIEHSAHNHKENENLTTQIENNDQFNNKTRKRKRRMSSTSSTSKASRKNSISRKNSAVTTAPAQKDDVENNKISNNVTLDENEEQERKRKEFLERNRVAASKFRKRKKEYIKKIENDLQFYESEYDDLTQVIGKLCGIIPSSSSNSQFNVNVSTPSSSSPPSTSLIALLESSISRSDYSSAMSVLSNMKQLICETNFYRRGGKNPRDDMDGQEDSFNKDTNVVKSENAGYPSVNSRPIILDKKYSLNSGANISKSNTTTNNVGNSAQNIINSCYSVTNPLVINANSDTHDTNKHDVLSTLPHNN
Assay: PBM E-score (8-mer binding enrichment) (E-score (-0.5 to 0.5)); higher = stronger / more preferred TF binding
Conditions: protein concentration: 200 nM; construct: GST-full length
Procedure, shortened: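 Masliner-normalised scans of fluorescent anti-GST signal were the basis for scoring. That signal came from GST-tagged yeast transcription factors applied at about 100-200 nM to double-stranded universal all-10-mer Agilent arrays on fresh or once-stripped slides. Each ungapped eight-base word, pooled with its reverse complement, received an E-score from the Universal PBM Analysis Suite.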

| Sequence | PBM E-score |
| --- | --- |
| GGGCTAAA | -0.182 |
| GAGCGAGA | -0.0193 |
| CAACCCAC | 0.011 |
| GTAACCTA | 0.192 |
| ACATTACA | 0.28 |
| AACTCAGG | -0.0444 |
| CAGCGAGG | -0.233 |
| GTCGTATA | 0.269 |
| ACGTACAT | 0.449 |
| AAGTGTCG | 0.00605 |
| AAGTGTAG | 0.0389 |
| GCGCGTCA | 0.424 |
| ACCCGCGG | -0.0735 |
| ACTTAGCT | -0.211 |
| CTTGAAGA | -0.132 |
| CTGCACTC | -0.16 |
| GACGGTAC | 0.171 |
| CCTACGAA | 0.0841 |
| GTCACGTA | 0.421 |
| TACGTCAA | 0.479 |
| ACTTAGCG | 0.0634 |
| ACGTGCAC | 0.355 |

| Sequence | PBM E-score |
| --- | --- |
| CGTAGGTC | 0.284 |
| AGTACGGC | -0.101 |
| GAAACGGA | 0.15 |
| GAAATGGC | 0.00268 |
| ACGTTTAG | 0.355 |
| ATGAAGGA | 0.0878 |
| ACGCCTGA | 0.15 |
| GGTAAACA | 0.136 |
| GGTGACCA | -0.137 |
| AACTAAGC | 0.123 |
| GTCACGGA | 0.126 |
| GGATTCAC | -0.215 |
| CTAGCTAC | -0.105 |
| GCATCAGA | 0.113 |
| ACTACGGG | -0.221 |
| AATTCGTA | 0.386 |
| ACACGTGG | 0.356 |
| AATGACTA | 0.0941 |
| ATGGGCAA | -0.138 |
| CATACGGC | -0.0208 |
| AGTACGTA | 0.474 |
| AACGTGAT | 0.333 |

| Sequence | PBM E-score |
| --- | --- |
| ACCTGTGA | 0.115 |
| GCACGTGC | 0.296 |
| CCTACAGG | -0.365 |
| AACTTACG | 0.408 |
| GCAACCGA | -0.129 |
| CATCGTCG | -0.16 |
| TGTCATAA | 0.325 |
| ACGCCACA | 0.234 |
| GCGTACAA | 0.146 |
| CCACGTCC | 0.109 |
| CAGTTCAG | -0.112 |
| TAGCTACA | 0.13 |
| ATCGTATA | 0.197 |
| ACGTGAGT | 0.331 |
| AACGTCAC | 0.471 |
| CCGTCATC | 0.36 |
| ATTGCGCA | 0.251 |
| AACGTCCA | 0.245 |
| ATAGAAAG | -0.115 |
| CGTAACAA | 0.344 |
| CGTAATAA | 0.434 |
| ACGCCATC | 0.376 |

| Sequence | PBM E-score |
| --- | --- |
| GTACGTAA | 0.487 |
| CAGATGGA | -0.0703 |
| CGCGAATA | 0.0754 |
| AACGTCTG | 0.239 |
| ACGACGAT | 0.127 |
| AAGTGGTG | -0.113 |
| GTACGTCA | 0.491 |
| CTCATAGA | 0.00332 |
| GGTCATGA | 0.111 |
| TTACGAAA | 0.396 |
| CCCTGATA | -0.149 |
| AGTACGGA | -0.0994 |
| CCTGAGGC | -0.278 |
| AGTCATTC | 0.135 |
| GGTCGTTA | -0.0165 |
| GCGACGTA | 0.413 |
| ACGAAGGG | 0.129 |
| AAACGTCG | 0.238 |
| ATTTCGTC | 0.343 |
| GGATTCTA | -0.0972 |
| TAACGTTA | 0.302 |
